20 compounds from PubChem BioAssay can be followed below.

Values without a mark were called inactive. For some of these results: Potency and affinity values are given separately. Active and inactive are the calls of the source. Unless noted, no rule for the calls is given here.

Assay [1] in a line: antimalarial activity against Dd2 strain (AID 2302;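 active = growth inhibition above 50% at the single 2 µM test dose, taken to imply half-maximal potency below 2 µM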;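 also: 0% = DMSO untreated growth and 100% = chloroquine plus artemisinin killed control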). The settings on record: P. falciparum Dd2 in RBCs, LDH growth readout, 72 h; at 2 µM; hits give high values.
Assay [2] in a line: human hepatoma cell viability loss – ATP luminescence, cytotoxicity control for P. falciparum antimalarial project, primary screen (AID 2303;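 active = inhibition above 50%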;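 also: 0% = DMSO wells and 100% = digitonin-killed cells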). The settings on record: HepG2 viability, 24-48 h, at 10 µM, hits give high values.
Assay [3] addresses L-lactate dehydrogenase (Plasmodium falciparum (isolate CDC / Honduras)) (UniProt Q27743). Nature of the assay: PfLDH activity inhibition – cell lysate, 3D7 strain, counter-screen for P. falciparum growth inhibition project (AID 2304).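 Also: 0% = vehicle and 100% = reference inhibitor.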 The settings on record: P. falciparum 3D7 crude extract, LDH APAD/NBT absorbance; at 2 µM; hits give high values. (In general: Counterscreens check selectivity or assay interference.)

A short description of assay [4]: inhibition of 3D7 malaria parasite growth – strain 3D7 (AID 2306).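 Also: 0% = DMSO wells and 100% = chloroquine plus artemisinin control wells.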 To be noted: P. falciparum 3D7 erythrocytic growth, LDH absorbance, 72 h; at 2 µM; hits give high values.
The target in assay [5] is Calcium-dependent protein kinase 1 (Plasmodium falciparum (isolate 3D7)) (UniProt P62344). Put plainly: PfCDPK1 kinase inhibitors, biochemical, TCAMS library (AID 1159585; cut-off not given, nearly all actives have IC50 up to about 0.98 µM;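 also: inhibitors leave more ATP so luminescence rises with inhibition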). To be noted: recombinant PfCDPK1, Kinase-Glo ATP depletion luminescence. In general terms: Kinase-Glo reads ATP consumption through a luciferase reaction.
Calcium-dependent protein kinase 1 (Plasmodium falciparum (isolate 3D7)), sequence (P62344 whole entry, looked up): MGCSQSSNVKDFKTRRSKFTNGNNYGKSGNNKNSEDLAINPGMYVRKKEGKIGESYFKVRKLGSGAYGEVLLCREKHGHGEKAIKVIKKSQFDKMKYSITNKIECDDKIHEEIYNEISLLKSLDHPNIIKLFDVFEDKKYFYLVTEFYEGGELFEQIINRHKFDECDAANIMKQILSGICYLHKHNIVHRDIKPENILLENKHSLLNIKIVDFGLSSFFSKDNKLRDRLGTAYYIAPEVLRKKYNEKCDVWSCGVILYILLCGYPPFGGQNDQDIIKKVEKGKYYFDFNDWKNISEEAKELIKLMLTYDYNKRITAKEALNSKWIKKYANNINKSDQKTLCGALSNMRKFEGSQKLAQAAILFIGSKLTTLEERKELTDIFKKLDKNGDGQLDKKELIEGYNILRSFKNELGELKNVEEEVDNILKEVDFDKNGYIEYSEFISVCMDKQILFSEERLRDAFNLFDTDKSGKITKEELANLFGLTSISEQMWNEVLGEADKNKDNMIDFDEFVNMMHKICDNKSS
Assay [6] addresses Plasmodium falciparum protein kinase 6 (PK6, PF3D7_1337100) (UniProt Q8IDW1). Put plainly: PfPK6 kinase inhibitors, biochemical, TCAMS library (AID 1159586). To be noted: recombinant PfPK6, Kinase-Glo ATP depletion luminescence.
The target of assay [7] is Protein kinase 7 (PK7), Plasmodium falciparum 3D7 (PF3D7_0213400) (UniProt Q7YTF7). Nature of the assay: inhibition of Plasmodium PK7 catalytic activity – biochemical, TCAMS antimalarial set, Kinase-Glo luminescence (AID 1159587). The settings on record: recombinant PfPK7, Kinase-Glo ATP depletion luminescence.
Protein kinase 7 (PK7), Plasmodium falciparum 3D7 (PF3D7_0213400), sequence (Q7YTF7 1-343): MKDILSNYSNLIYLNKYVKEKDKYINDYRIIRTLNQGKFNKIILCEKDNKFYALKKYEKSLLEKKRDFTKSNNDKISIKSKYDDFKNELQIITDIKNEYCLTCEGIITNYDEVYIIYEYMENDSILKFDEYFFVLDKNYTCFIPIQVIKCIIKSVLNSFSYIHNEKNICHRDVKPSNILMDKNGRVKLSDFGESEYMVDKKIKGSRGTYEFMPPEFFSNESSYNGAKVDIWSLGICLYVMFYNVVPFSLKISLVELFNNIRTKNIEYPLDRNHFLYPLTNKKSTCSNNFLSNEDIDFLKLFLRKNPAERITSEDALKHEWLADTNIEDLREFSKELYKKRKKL
For assay [8], the target named is Calcium-dependent protein kinase 4 (Plasmodium falciparum (isolate 3D7)) (UniProt Q8IBS5). Nature of the assay: PfCDPK4 kinase inhibitors, biochemical, TCAMS library (AID 1159588; cut-off not given, nearly all actives have IC50 up to about 0.91 µM). To be noted: recombinant PfCDPK4, Kinase-Glo ATP depletion luminescence.
Calcium-dependent protein kinase 4 (Plasmodium falciparum (isolate 3D7)), sequence (Q8IBS5 whole entry, looked up): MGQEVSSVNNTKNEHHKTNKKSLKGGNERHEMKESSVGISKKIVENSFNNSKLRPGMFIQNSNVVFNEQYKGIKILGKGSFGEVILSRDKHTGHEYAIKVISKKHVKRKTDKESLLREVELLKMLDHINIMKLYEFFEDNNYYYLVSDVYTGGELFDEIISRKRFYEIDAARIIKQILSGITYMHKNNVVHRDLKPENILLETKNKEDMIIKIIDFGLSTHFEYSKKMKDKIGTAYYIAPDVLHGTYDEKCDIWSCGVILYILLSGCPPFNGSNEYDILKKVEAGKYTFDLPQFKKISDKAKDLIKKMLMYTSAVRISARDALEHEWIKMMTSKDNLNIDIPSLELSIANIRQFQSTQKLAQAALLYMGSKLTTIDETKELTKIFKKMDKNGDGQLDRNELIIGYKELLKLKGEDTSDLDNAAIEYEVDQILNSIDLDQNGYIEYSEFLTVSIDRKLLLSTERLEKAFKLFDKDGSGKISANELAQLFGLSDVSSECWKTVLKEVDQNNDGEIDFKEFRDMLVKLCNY

Plasmodium falciparum protein kinase 6 (PK6, PF3D7_1337100), sequence (Q8IDW1 1-305): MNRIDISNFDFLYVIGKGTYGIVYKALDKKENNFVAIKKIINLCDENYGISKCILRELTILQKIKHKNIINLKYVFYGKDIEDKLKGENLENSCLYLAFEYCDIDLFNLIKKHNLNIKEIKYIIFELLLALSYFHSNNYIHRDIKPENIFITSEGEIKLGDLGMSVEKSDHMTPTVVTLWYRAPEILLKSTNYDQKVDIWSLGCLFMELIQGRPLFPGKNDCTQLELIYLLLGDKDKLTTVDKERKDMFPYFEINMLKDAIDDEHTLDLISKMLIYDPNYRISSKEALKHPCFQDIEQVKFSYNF
L-lactate dehydrogenase (Plasmodium falciparum (isolate CDC / Honduras)), sequence (Q27743 whole entry, looked up): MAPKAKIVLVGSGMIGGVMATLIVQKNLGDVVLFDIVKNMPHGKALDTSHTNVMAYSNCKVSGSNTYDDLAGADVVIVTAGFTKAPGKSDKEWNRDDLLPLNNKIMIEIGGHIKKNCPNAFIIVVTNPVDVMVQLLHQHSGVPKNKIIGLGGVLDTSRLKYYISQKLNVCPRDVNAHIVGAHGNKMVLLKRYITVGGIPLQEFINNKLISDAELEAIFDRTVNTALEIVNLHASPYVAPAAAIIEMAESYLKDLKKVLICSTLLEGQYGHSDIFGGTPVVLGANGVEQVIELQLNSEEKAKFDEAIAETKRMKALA

One may read the inhibition as the drop in the measured response relative to a control, in per cent. Regarding `Cc1ccc(-c2nc3ccc(C(=O)NC4CCC(N5CCCc6ccc(C#N)cc6C5)CC4)cc3[nH]2)cc1` (stereo not given), the figures for the growth inhibition in assay [1] and in assay [4] were 49% and 101% (active), respectively. Also, the inhibition in assay [2] was 23%; in assay [3], -2%. Moreover, the result in assay [5], in assay [6], in assay [7] and in assay [8] was inactive.
For `COc1cc(C(F)(F)F)cc2[nH]c(CNCCCNc3nc4ccccc4[nH]3)cc12`, the results for the growth inhibition in assay [1] and in assay [4] were 2% and 102% (active), respectively. Also, the inhibition in assay [2] is 59% (active); in assay [3], 2%. In addition, the outcome in assay [5], in assay [6], in assay [7] and in assay [8] was inactive.
Turning to `O=C(Nc1ccc(Cl)cc1F)NC1CCN(CCCCCNC(=O)[C@@H]2C[C@H]2c2ccc(Cl)c(Cl)c2)CC1`, the growth inhibition in assay [1] is 27%; in assay [4], 101% (active). In addition, the inhibition in assay [2] is 46%; in assay [3], -5%. Further, the outcome in assay [5], in assay [6], in assay [7] and in assay [8] was inactive.
`Cc1cc(F)ccc1Oc1nc(Nc2ccc(N3CCOCC3)c(F)c2)nc2c1S(=O)(=O)CCC2`: the growth inhibition is 98% (active) in assay [1] and 96% (active) in assay [4]. The inhibition is 10% in assay [2] and 0% in assay [3]. For the same compound, the result in assay [5], in assay [6], in assay [7] and in assay [8] was inactive.
Turning to `CCCCCC(NCCCC)c1ccc(OCCOc2ccc(C(CCCCC)NCCCC)cc2)cc1` (stereo not given), the growth inhibition is 96% (active) in assay [1] and 88% (active) in assay [4]. The values for the inhibition in assay [2] and in assay [3] were 99% (active) and -2%, respectively. The result in assay [5], in assay [6], in assay [7] and in assay [8] was inactive.
Take `COc1ccc(CCON2C(N)=NC(N)=NC2(C)C)cc1OC`: the growth inhibition is 93% (active) in assay [1] and 96% (active) in assay [4]. Also, the results for the inhibition in assay [2] and in assay [3] were 64% (active) and 2%, respectively. For the same compound, the outcome in assay [5], in assay [6], in assay [7] and in assay [8] was inactive.
Take `Cc1cnc(C(=O)Nc2cccc(-c3csc(-c4nc5ccccc5[nH]4)c3)c2)cn1`: the growth inhibition in assay [1] was 80% (active); in assay [4], 98% (active). In addition, the inhibition in assay [2] is 31%; in assay [3], -1%. Moreover, the outcome in assay [5], in assay [6], in assay [7] and in assay [8] was inactive.
Turning to `Cc1[nH]c(C)c(-c2cccc(-c3ccc(OC(F)(F)F)cc3)c2)c(=O)c1Br`, the values for the growth inhibition in assay [1] and in assay [4] were 96% (active) and 97% (active), respectively. The inhibition is 45% in assay [2] and 0% in assay [3]. Besides, the outcome in assay [5], in assay [6], in assay [7] and in assay [8] was inactive.
Regarding `CN1CCCN(c2ccnc3cc4c(cc23)N(C(=O)c2ccc(Cl)c(Cl)c2)CC4)CC1`, the growth inhibition in assay [1] was 73% (active); in assay [4], 101% (active). In addition, the inhibition in assay [2] is 20%; in assay [3], 2%. Further, the outcome in assay [5], in assay [6], in assay [7] and in assay [8] was inactive.
Turning to `CCCCCCC(C)c1cc(O)c2c(c1)OC(=O)CC2(CC)c1ccccn1` (stereo not given), the growth inhibition in assay [1] was -2%; in assay [4] it was 100% (active). Also, the inhibition in assay [2] is 15%; in assay [3], -2%. For the same compound, the result in assay [5], in assay [6], in assay [7] and in assay [8] was inactive.
As to `CCNc1cc(C(=O)N[C@@H](Cc2ccccc2)[C@H](O)CN[C@@H](C)c2ccccc2)cc(N2CCCC2=O)c1`, the growth inhibition was 96% (active) in assay [1] and 98% (active) in assay [4]. Further, the inhibition in assay [2] is 7%; in assay [3] it was 8%. In addition, the result in assay [5], in assay [6], in assay [7] and in assay [8] was inactive.
For `O=C(Nc1ccc(Br)cc1)c1cc(Br)ccc1NS(=O)(=O)c1ccc(C(F)(F)F)cc1`, the growth inhibition in assay [1] was 56% (active); in assay [4], 100% (active). For the same compound, the inhibition in assay [2] was 53% (active); in assay [3], 2%. In addition, the result in assay [5], in assay [6], in assay [7] and in assay [8] was inactive.
On to `CC1(C)N=C(N)N=C(N)N1c1ccc(Oc2ccc(Cl)cc2)c(Cl)c1`, for which the values for the growth inhibition in assay [1] and in assay [4] were 20% and 97% (active), respectively. Also, the inhibition in assay [2] was 13%; in assay [3], -2%. The result in assay [5], in assay [6], in assay [7] and in assay [8] was inactive.
Regarding `CN1CCC(C(=O)N(Cc2ccc(-c3ccc(CNCCc4ccc(S(C)(=O)=O)cc4)cn3)cc2)C2CCN(Cc3ccccc3)CC2)CC1`, the growth inhibition in assay [1] was 95% (active); in assay [4] it was 102% (active). The results for the inhibition in assay [2] and in assay [3] were 11% and -5%, respectively. Moreover, the result in assay [5], in assay [6], in assay [7] and in assay [8] was inactive.
For `CCCCc1ccc(-c2ccc3[nH]c(C)c(Br)c(=O)c3c2)cc1`, the growth inhibition in assay [1] and in assay [4] was 97% (active) in each case. Also, the inhibition was -10% in assay [2] and -2% in assay [3]. Further, the outcome in assay [5], in assay [6], in assay [7] and in assay [8] was inactive.
In the case of `COc1ccc(-c2ccccc2OCCCNc2nc(NCCc3ccc(O)cc3)nc(N3CCNCC3)n2)cc1`, the growth inhibition in assay [1] is 3%; in assay [4], 99% (active). The inhibition was 36% in assay [2] and -1% in assay [3]. For the same compound, the result in assay [5], in assay [6], in assay [7] and in assay [8] was inactive.
Take `COc1ccc2nccc(N3CCC(SCCNS(=O)(=O)c4ccc5c(c4)OCCO5)C3)c2n1` (stereo not given): the growth inhibition was 87% (active) in assay [1] and 94% (active) in assay [4]. Further, the inhibition in assay [2] was 36%; in assay [3], 5%. Further, the outcome in assay [5], in assay [6], in assay [7] and in assay [8] was inactive.
Consider `Fc1ccc2nc(-c3cccc(-c4ccc(CN5CCN(c6ccncc6)CC5)cc4)c3)[nH]c2c1`, for which the growth inhibition in assay [1] is 67% (active); in assay [4], 100% (active). In addition, the inhibition was 39% in assay [2] and 0% in assay [3]. For the same compound, the outcome in assay [5], in assay [6], in assay [7] and in assay [8] was inactive.
As to `O=[N+]([O-])c1cccc(-c2nc(-c3ccc(Br)cc3)[nH]c2-c2ccc(Br)cc2)c1`, the growth inhibition in assay [1] is 44%; in assay [4], 99% (active). For the same compound, the inhibition was 6% in assay [2] and 2% in assay [3]. The outcome in assay [5], in assay [6], in assay [7] and in assay [8] was inactive.
Consider `FC(F)(F)Oc1ccc(Nc2cc(-c3ccncc3)nc(-c3cccnc3)n2)cc1`, for which the growth inhibition is 52% (active) in assay [1] and 94% (active) in assay [4]. Besides, the values for the inhibition in assay [2] and in assay [3] were 24% and 0%, respectively. For the same compound, the result in assay [5], in assay [6], in assay [7] and in assay [8] was inactive.
